Results as given in PubChem BioAssay (NCI).
About 83,000 compounds went through this panel and 20% of them were active in at least one assay; those are over-represented in the sample as a whole.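 Plates (96-well) were seeded with cells, treated with compound at one concentration, and incubated for 48 hours before percent growth was determined.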 Unmarked numbers belong to inactive results. Calls of active or inactive are those of the source. The calls were made as follows: active = growth percent below 10; inactive = the rest.

Columns and labels:
Assay in all cases: NCI-60 one-dose screen, 48 h (100 = growth as untreated, 0 = no growth, -100 = all killed)
Details in all cases: 10 µM unless noted
HCT-15 colon = system: HCT-15 colon
HT29 colon = system: HT29 colon
SNB-75 CNS = system: SNB-75 CNS
SNB-19 CNS = system: SNB-19 CNS
U251 CNS = system: U251 CNS
PC-3 prostate = system: PC-3 prostate
SK-MEL-5 melanoma = system: SK-MEL-5 melanoma
UACC-62 melanoma = system: UACC-62 melanoma
LOX IMVI melanoma = system: LOX IMVI melanoma
SK-MEL-28 melanoma = system: SK-MEL-28 melanoma
SK-MEL-2 melanoma = system: SK-MEL-2 melanoma
EKVX NSCLC = system: EKVX NSCLC
SN12C renal = system: SN12C renal
UO-31 renal = system: UO-31 renal
TK-10 renal = system: TK-10 renal
ACHN renal = system: ACHN renal
CAKI-1 renal = system: CAKI-1 renal
A498 renal = system: A498 renal
CCRF-CEM leukemia = system: CCRF-CEM leukemia
MOLT-4 leukemia = system: MOLT-4 leukemia

SMILES	growth (HCT-15 colon)	growth (HT29 colon)	growth (SNB-75 CNS)	growth (SNB-19 CNS)	growth (U251 CNS)	growth (PC-3 prostate)	growth (SK-MEL-5 melanoma)	growth (UACC-62 melanoma)	growth (LOX IMVI melanoma)	growth (SK-MEL-28 melanoma)	growth (SK-MEL-2 melanoma)	growth (EKVX NSCLC)	growth (SN12C renal)	growth (UO-31 renal)	growth (TK-10 renal)	growth (ACHN renal)	growth (CAKI-1 renal)	growth (A498 renal)	growth (CCRF-CEM leukemia)	growth (MOLT-4 leukemia)
CCN(CC)c1ccc2c(c1)Oc1nc(N)c(C#N)c(N)c1C2Sc1ccc(C)cc1 (stereo not given)	-83.8% (active)	-23.5% (active)	-82.3% (active)	-97.4% (active)	-78.5% (active)	-88.5% (active)	-96.4% (active)	-88.5% (active)	-92.2% (active)	-94.5% (active)	-83.2% (active)	-97.2% (active)	-69.7% (active)	-99.7% (active)	-90.6% (active)	-98.8% (active)	-97.9% (active)	-85.2% (active)	-19.7% (active)	-14.2% (active)
CCCn1cnc2c(c1=N)C(c1ccc(Cl)cc1)c1sc3c(CC)cccc3c1O2 (stereo not given)	17.6%	-5.38% (active)	-1.58% (active)	23.1%	14.3%	3.88% (active)	31%	12.8%	29.3%	57.8%	22.5%	43%	27.8%	32.4%	61.1%	35.3%	32.2%	-8.25% (active)	0.961% (active)	10%
N#Cc1cccc(/C(N)=N/C(N)=N/c2nc3ccccc3s2)c1	31.9%	11.3%	22.2%	27.3%	27.7%	17.7%	41.5%	34.5%	46.2%	65.4%	40.4%	43.3%	34.9%	44.2%	81.3%	48.3%	34%	-4.3% (active)	6.56% (active)	27.7%
COc1cc2oc(-c3cccc(NC(=O)c4cc(N)ccc4Cl)c3)cc(=O)c2c(OC)c1OC	85.7%	110%	101%	100%	101%	97.9%	75.3%	94.4%	87.1%	108%	110%	91.4%	100%	80.9%	98.3%	95%	87.9%	82.6%	64.9%	72.8%
Cn1ccnc1C(=O)/C=C/c1ccc(NC(=O)c2c(F)c(F)c(F)c(F)c2F)cc1	85.9%	112%	103%	98.3%	99%	100%	91.2%	97.2%	81.6%	105%	112%	99.7%	101%	79.7%	133%	101%	107%	113%	86%	85.2%
c1ccc(C(c2nc3ncncc3[nH]2)N2CSc3nc4ccccc4n3C2)cc1 (stereo not given)	101%	107%	91%	100%	107%	95.6%	106%	93.1%	102%	104%	103%	97.5%	98.8%	82.7%	115%	94.7%	89.5%	102%	108%	104%
Fc1ccc(-c2cc3nc(C(Cl)Cl)nc(-c4ccco4)n3n2)cc1	4.34% (active)	-13.4% (active)	55.7%	0.644% (active)	-9.36% (active)	-19.2% (active)	95.9%	17.2%	93.5%	-24.5% (active)	55.1%	-8.73% (active)	59.1%	-14.5% (active)	-11.7% (active)	-35.3% (active)	-23.7% (active)	-38.6% (active)	85.2%	59.7%
CC(Nc1c(C#N)cnc2ccc(-c3cnc(N)nc3)cc12)c1ccccc1 (stereo not given)	9.92% (active)	17.4%	18.9%	20.4%	21%	10.8%	-67.3% (active)	3.27% (active)	4.6% (active)	17.9%	2.77% (active)	0.82% (active)	14.7%	7.41% (active)	-20.7% (active)	14.6%	1.74% (active)	-38.6% (active)	19.1%	2.96% (active)
CCOC(=O)C(=O)CC(=O)N1C(=S)NC(=O)C1CC(C)C (stereo not given)	94.8%	113%	100%	99.9%	105%	103%	95.6%	96.3%	98%	99.6%	111%	98.2%	97.6%	84%	106%	103%	102%	98.6%	100%	108%
COc1ccc(NC(=O)Nc2ccc3c(ccn3C(=O)c3cccc(F)c3)c2)cc1	71.6%	64%	44%	80.8%	54.4%	77.4%	76.6%	65.9%	57%	87.2%	94.5%	88%	50.7%	94.1%	103%	53.9%	90.1%	88.7%	56.3%	73.2%
CN1CCN(c2ccc(/C=N/n3cnc4oc(-c5ccccc5)cc4c3=N)cc2)CC1	83.9%	66.2%	55.3%	101%	100%	63.2%	88.6%	93%	61.3%	77.8%	103%	88.4%	66%	63.7%	119%	70.1%	72.5%	81.4%	44.8%	44.4%
CN(C)CCCOc1ccc2c(c1)CN(C(=O)c1cc(C(=O)N3Cc4cccc(F)c4C3)ccc1O)C2	88.5%	106%	95%	101%	98.4%	102%	98.2%	96.3%	91.8%	104%	117%	103%	99.4%	95.3%	122%	106%	95.8%	97.1%	98.1%	97.5%
O=C(/C=C/c1ccc(F)cc1)c1ccc(O)cc1	73.5%	93.2%	95.3%	91.4%	66.7%	95.4%	94%	88%	63.3%	109%	115%	104%	91.9%	91.9%	106%	102%	87%	101%	77.6%	92.5%
CC(=O)N1C(=S)NC(=O)C1CC(C)C (stereo not given)	99.7%	115%	103%	102%	101%	106%	106%	93.7%	95.5%	101%	102%	102%	101%	93.2%	100%	105%	96.3%	109%	103%	105%
Cc1ccc(CSc2nc(-c3ccc(Cl)cc3)c(C#N)c(N3CCNCC3)n2)cc1	76.2%	58.4%	68.5%	84.7%	65.4%	63.5%	74.2%	105%	52.1%	102%	115%	82.2%	77.8%	64.2%	99.7%	82.3%	64.9%	17.6%	65.6%	55.5%
